Source: PubChem BioAssay (National Center for Advancing Translational Sciences (NCATS))
Most compounds without a hit are left out; they make up all but 21% or so of the library.
Pf growth 96h: inhibits malaria parasite growth, 96 h. P. falciparum luciferase reporter growth, 96 h. Potency, µM (doses to about 28.7 µM), actives largely listed as inhibitors. 320,000 compounds, 6.9% hits. AID 504834
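Plates of compound plus infected erythrocytes (2% hematocrit, 0.05% parasitemia final) incubate 96 hours, 37 C, 5% CO2. Detection reagent added; reduced luminescence from the parasites' luciferase reporter flags inhibition.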
Pf growth 48h: inhibits P. falciparum growth in the first generation, 48 h | AID 504832 | Potency, µM (top dose mostly 28.7 µM), usual class: inhibitors | P. falciparum luciferase growth in erythrocytes, 48 h | 310,000 compounds, 5.9% hits
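Read-out is firefly luciferase luminescence from an integrated reporter in P. falciparum, so falling signal marks reduced parasite growth. Infected erythrocytes were at 2% hematocrit and 0.1% parasitemia (final) in Albumax-supplemented RPMI 1640.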
Shiga toxin inh: blocks Shiga toxin action in Vero cells | 290,000 compounds, 9.2% hits | inhibition, % at 38.7 µM | Vero cells, Shiga toxin protein synthesis inhibition reporter | AID 2315; in the data active = inhibition mostly above about 28%, no sharp cut-off; inactive = mostly below about 43%
Sm TGR block: S. mansoni TGR enzyme inhibition; Q962Y6; purified TGR, DTNB reduction, TNB absorbance 405 nm; Potency, µM (top dose mostly 114 µM), actives largely listed as inhibitors; 360,000 compounds, 3% hits; AID 485364; note: nearly all actives have a fitted effect of over 60% in size
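First, TGR (20 nM dispensed) and NADPH were mixed with compound. Second, a 15 min room-temperature incubation followed. Third, further NADPH and then DTNB were added to start the reaction. Finally, TNB absorbance was monitored kinetically.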
NS1 inh: inhibitors of influenza NS1 protein function | Potency, µM (doses to about 46.1 µM) | 270,000 compounds, 0.4% hits; calls by dose curve; note: actives are rising curves; nearly all actives have a fitted effect of over 50% in size
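In this qHTS, NS1 from influenza A is expressed in budding yeast, where it slows growth. Cells are switched from glucose to 2% galactose medium (pH 6.0, -URA), treated with compound, and growth recovery is read at OD600.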
CHX counter: affects cycloheximide protein synthesis inhibition readout, counter-screen; cell reporter, cycloheximide protein synthesis inhibition counterscreen; max response, %; 300,000 compounds, 12% hits; in the data active = max response mostly above about 13%, no sharp cut-off; inactive = mostly below about 14%; note: read at 38.3 µM for the half of the compounds with a filed dose
A number is an active result; – = inactive; ? = inconclusive; · = not tested or not shown; + = active, no number; [ ] = dose if it differs, or a comment. Unless noted, calls come from the whole dose curve; as a rule, active = well fitted curve in the direction sought with a large enough effect; inconclusive = small, poorly fitted or top-dose-only effect, or another doubt; inactive = no such curve, though single readings can be large; an effect the other way counts as inactive or inconclusive.

SMILES	Pf growth 96h	Pf growth 48h	Shiga toxin inh	Sm TGR block	NS1 inh	CHX counter
Cc1cc(OCC(=O)O/N=C(\N)Cc2cccs2)ccc1Br	–	–	–	–	–	–
Cc1ccc(S(=O)(=O)N2CCC(C(=O)Nc3ccc(S(=O)(=O)N4CCCC4)cc3)CC2)cc1	4.7µM	13µM	·	–	·	·
O=C(O)CCC(=O)N1CCc2cc(S(=O)(=O)NCc3ccc(Cl)cc3)ccc21	12µM	–	–	–	–	–
O=C(O)c1cc([N+](=O)[O-])ccc1Nc1ccccc1	10µM	–	–	–	–	–
COC(=O)CC1C(=O)NCCN1C(=O)CSc1nc2ccc([N+](=O)[O-])cc2s1 (stereo not drawn)	?	10µM	–	–	·	–
N#Cc1ccc(NC(=O)c2cc(-c3cccs3)on2)cc1	–	–[1.15 µM]	–	–	–	–
COc1ccccc1-c1nnc(SCC(=O)OC(C)C)o1	·	–	35.1	–	–	–
Cc1ccc(NC(=O)CCn2c(=S)oc3ccccc32)cc1	?	–	–	–	·	–
CCCN(C(=O)c1ccco1)c1nnc(-c2ccncc2)s1	–	–	–	–	–	–
CCOC(=O)C1CCCN(C(=O)CCCn2c(=O)c3cccn3c3cccnc32)C1 (stereo not drawn)	?	–	–	–	–	–
CC(=O)Nc1ccc(C(=O)OCc2ccccc2Cl)cc1	–	–	63.6	–	–	42.2
Fc1cccc(-n2ncc3c2ncn2nc(COc4ccc(Cl)cc4)nc32)c1	·	·	·	–	·	·
Nc1ccc(C(=O)Oc2ccc([N+](=O)[O-])cc2)cc1	–	–	105	–	–	51
Cc1[nH][nH]c(=O)c1C(c1ccc(-c2cccc(Cl)c2)o1)c1c(C)[nH][nH]c1=O	?	–	–	7.1µM	–	–
COc1cccc(CN2CCCC(N3CCc4ccccc4C3)C2)c1O (stereo not drawn)	–	?	–	–	–	–
CN1CCN(c2ccc(C(CC(N)=O)NC(=O)Cc3cccc4ccccc34)cc2[N+](=O)[O-])CC1 (stereo not drawn)	–	–	–	–	–	–
O=C(NCCc1ccccc1)c1cc(-c2ccc(Br)cc2)on1	·	·	·	–	·	·
O=C(COc1cccc2ccccc12)N/N=C/c1ccco1	–	–	–	–	–	–
O=C(Nc1ccc2sccc2c1)c1cccc(N2C(=O)CCC2=O)c1	–	–	91.7	–	–	37.2
O=C(O)CC1COc2ccccc2N1C(=O)c1ccccc1Cl (stereo not drawn)	–	–	–	–	–	–
Cc1ccsc1/C=N/N1CCN(c2ccccc2)CC1	–	–	59.7	–	–	71.0
COc1ccc(C2c3[nH]c4ccccc4c3C[C@H]3C(=O)N(c4ccccc4C(=O)N4CCC(C(=O)O)CC4)C(=O)N23)cc1 (stereo partly drawn)	?	11.7µM	–	–	–	–
O=C(O)C(Cc1ccc(Cl)cc1)Sc1nc2ccccc2[nH]1 (stereo not drawn)	–	–	–	–	–	–
Cc1ccc(C2C(C(=O)c3cc4ccccc4o3)=C(O)C(=O)N2c2cc(C)on2)cc1 (stereo not drawn)	–	?	–	–	–	–
CCCn1c(/N=C/c2c[nH]c3ccccc23)nc2ccccc21	–	–	–	–	–	42
SMILES	Pf growth 96h	Pf growth 48h	Shiga toxin inh	Sm TGR block	NS1 inh	CHX counter
Cc1ccc(N/N=C(\C#N)C(N)=S)c(C)c1	?	–	–	?	–	13
O=C(CSc1nc(C(F)(F)F)cc(=O)[nH]1)N1CCC(Cc2ccccc2)CC1	–	?	·	–	·	·
O=C(O)c1cccc(N2C(=O)C3CC=CCC3C2=O)c1 (stereo not drawn)	–	–	–	–	–	–
O=C(COC(=O)c1ccc(N2CCCC2=O)cc1)Nc1ccccc1	–	–	·	–	·	·
CC(=O)c1cc2c(ccc3ccccc32)oc1=O	2.3µM	–	–	–	–	–
COc1ccc(CN2CCC(N3CCC(C(=O)N4CCOCC4)CC3)CC2)c(F)c1	10µM	–	–	–	–	–
Nc1ncncc1-c1ccc(Cl)cc1	?	?	–	–	–	–
Cc1ccc(NC(=O)NC(=O)N(C(C)C)S(C)(=O)=O)nc1	–	–	–	–	–	14
CC(C)C(C)(C#N)NC(=O)CSc1nc2scc(-c3ccco3)c2c(=O)n1-c1ccccc1 (stereo not drawn)	?	9.28µM	–	?	–	–
COc1ccc(F)cc1C(=O)C1CCCN(Cc2cnc(N3CCCC3)s2)C1 (stereo not drawn)	–	–	–	–	–	–
Cc1onc(-c2ccccc2)c1C(=O)N1CCCSC1=Nc1ccccc1	?	2.94µM	–	–	–	–
O=C(NCc1ccco1)c1ccc(COc2cc(Cl)ccc2Cl)cc1	?	5.22µM	69.2	–	–	23.9
